# Compound activity deposited in PubChem by National Center for Advancing Translational Sciences (NCATS).
# SMN2 splice up: qHTS Assay for Enhancers of SMN2 Splice Variant Expression; AID 1458, 2008; Potency, µM (titrated, usually from 46.1 µM), for the others: top-dose activity change, positive = activation, usual class: activators; actives 2.8% (n = 210,000); HEK293 SMN2-luciferase splicing reporter, luminescence, 30-36 h; also: % of control where 0% means no effect; nearly all actives have a fitted effect of over 55% in size
#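 HEK293 cells carry an SMN2 minigene-luciferase reporter in which exon 7 inclusion puts luciferase in frame. Cells were seeded at 2000 cells/well, attached for 10-12 hours, then exposed to compounds for 30-36 hours at 37C before ONE-Glo luminescence.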
# NPC1 prom act: qHTS Assay for NPC1 Promoter Activators; Potency, µM (highest dose often 9.22 µM), for the others: at the top dose activation, hits mostly activators; actives 2.4% (n = 320,000); AID 485313, 2010; Huh7 NPC1 promoter luciferase reporter, 24 h; also: % of control where 0% means no effect; nearly all actives have a fitted effect of over 60% in size
#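 In 1536-well qHTS, Huh7 cells harboring an NPC1 promoter–luciferase construct received compound for 24 h; activation was quantified by luminescence following luciferase reagent addition.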
# Luc counter: Counterscreen for Luciferase (Kinase-Glo TM) Inhibition. Potency, µM (highest dose often 38.3 µM), for inactives: at the top dose activity change, negative = inhibition, usual class: inhibitors. Kinase-Glo luciferase, ATP luminescence, 8 min. actives 0.28% (n = 200,000). Luciferin 4-monooxygenase (Photuris pensylvanica), Q27757; also: % is scaled to controls: 0 for no effect and ±100 for the full control effect; nearly all actives have a fitted effect of over 60% in size
#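 Inhibition of Kinase-Glo luciferase light generation was assessed at 10 uM ATP in pH 7.2 imidazole buffer, with luminescence measured after eight minutes at ambient temperature.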
# Rab9 promoter act: qHTS Assay for Rab9 Promoter Activators | Huh7 Rab9 promoter-luciferase reporter, luminescence, 24 h | Potency, µM (highest dose often 9.22 µM), for inactives: at the highest dose activation, negative = inhibition, actives largely listed as activators | actives 2.8% (n = 320,000) | AID 485297, 2010; also: % of control where 0% means no effect; nearly all actives have a fitted effect of over 60% in size
#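 Luciferase signal after 10 min detection reagent at ambient indicates Rab9 promoter upregulation; stably transfected Huh7 cells were treated 24 h with compound in DMSO at 37 °C, 5% CO2.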
# FLuc modulator: qHTS profiling assay for firefly luciferase inhibitor/activator using purifed enzyme and Km concentrations of substrates (counterscreen for miR-21 project); purified FLuc, Km substrates, luminescence inhibition; Potency, µM (top dose mostly 57.5 µM), for the others: top-dose activity change, negative = inhibition, actives largely listed as inhibitors; actives 6.9% (n = 360,000);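 also: plate controls were vehicle for no effect and reference inhibitor for full effect; nearly all actives have a fitted effect of over 55% in size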
# Target sequence (P08659 whole entry, looked up): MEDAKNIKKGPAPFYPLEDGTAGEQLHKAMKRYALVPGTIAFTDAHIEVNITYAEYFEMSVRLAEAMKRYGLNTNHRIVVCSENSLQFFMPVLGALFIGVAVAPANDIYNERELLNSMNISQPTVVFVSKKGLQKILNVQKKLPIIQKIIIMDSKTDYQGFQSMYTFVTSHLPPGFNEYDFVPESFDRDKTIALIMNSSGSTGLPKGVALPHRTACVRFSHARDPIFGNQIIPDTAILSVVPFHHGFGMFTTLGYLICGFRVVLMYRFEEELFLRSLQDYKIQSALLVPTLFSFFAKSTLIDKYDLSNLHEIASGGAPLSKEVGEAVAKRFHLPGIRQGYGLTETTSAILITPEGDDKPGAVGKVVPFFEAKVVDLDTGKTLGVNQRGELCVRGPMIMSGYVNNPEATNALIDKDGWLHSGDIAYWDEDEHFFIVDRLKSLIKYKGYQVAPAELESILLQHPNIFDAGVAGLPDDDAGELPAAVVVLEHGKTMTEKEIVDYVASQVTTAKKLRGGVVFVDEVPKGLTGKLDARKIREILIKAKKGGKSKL
#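 Purified P. pyralis luciferase, 10 nM final, with Km-level 10 uM D-luciferin and 10 uM ATP in 50 mM Tris acetate pH 7.5, 10 mM Mg acetate, 0.01% Tween-20, 0.05% BSA; 6-point qHTS titration about 60 µM downward; luminescence read.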
# Starred values were filed as active, the others as inactive; ? = inconclusive; / = no result shown; [ ] = remark or other dose. The list is not random: actives were taken first. Their share in the collection is about 7.3%. Calls follow the shape of the dose curve; as a rule, active = well fitted curve in the direction sought with a large enough effect; inconclusive = small, poorly fitted or top-dose-only effect, or another doubt; inactive = no such curve, though single readings can be large; an effect the other way counts as inactive or inconclusive. Potency is read from the fitted curve at half-maximal effect.
SMILES,SMN2 splice up,NPC1 prom act,Luc counter,Rab9 promoter act,FLuc modulator
COCC(=O)/C=C1\Sc2ccccc2N1C,16%,1%,4%,0%,-8%
Cc1ccc(NC(=O)CNCc2cccs2)c(Br)c1,/,30%,/,19%,27µM*
COc1ccc(C(=O)Nc2ccccc2C(=O)Nc2ccc(C(=O)O)cc2)cc1,/,?,/,?,0.76µM*
COc1ccc(C2CC(c3ccc4ccccc4c3OC(C)=O)=NN2C(C)=O)cc1 (stereo not drawn),/,4µM*,/,4µM*,-1%
Cc1nn(-c2ccccc2)c(N)c1N=Nc1ccccc1,13µM*,2.8µM*,-1%,2µM*,6.7µM*
O=C(O)c1ccc(NC2=C/C(=N/S(=O)(=O)c3ccccc3)c3ccccc3C2=O)cc1,-103%,-40%,-27%,-39%,15µM*
Cc1ccc(C)c(NC(=O)c2cc3ccccc3o2)c1,/,?,/,4µM*,13µM*
c1ccc(-c2nnnn2-c2ccccc2)cc1,/,0%,/,3%,1%
COc1ccc(Cl)cc1NC(=O)C(=O)NCc1ccc(Cl)cc1,-10%,/,/,/,2%
Cc1cc(C(=O)COc2cccc3cccnc23)c(C)n1C,?,?,-7%,26%,17µM*
O=C(COc1ccc2ccccc2c1)Nc1nccs1,/,0.5µM*,-19%,0.35µM*,0.6µM*
O=C(NC(=S)Nc1ccccc1N1CCOCC1)c1sc2ccccc2c1Cl,-35%,-1%,-2%,-5%,4%
O=C(CNC(=O)c1ccccn1)N/N=C/c1ccccc1,7%,-2%,-1%,-1%,?
O=C(O)c1cccc(NC2=Nc3cccc4cccc2c34)c1,/,0.45µM*,/,?,0.48µM*
CCOc1ccc(C2N3CC4(C(C)C)CN2CC(C(C)C)(C3)C4=O)cc1OC (stereo not drawn),-3%,/,/,/,-2%
NC(=O)c1ccccc1-c1nc(-c2ccccc2)no1,21%,?,8%,?,24µM*
CCOC(=O)Cc1csc(NC(=O)c2ccoc2C)n1,26%,18%,?,28%,?
COc1ccccc1CC(=O)Nc1cc2oc3ccccc3c2cc1OC,-29%,2%,1%,3%,-19%
O=C(COC(=O)c1cc(=O)[nH]c2ccccc12)c1cccs1,/,-2%,-4%,-7%,12µM*
CCc1nnc(NC(=O)CSc2nc(-c3ccccc3)cc(-c3ccc(OC)cc3)c2C#N)s1,-2%,-9%,-2%,-12%,1%
O=C(CNC(=O)c1ccccc1)OCC(=O)c1cccs1,/,-6%,/,0%,2%
CS(=O)(=O)Nc1ccc(C2=NN(S(C)(=O)=O)C(c3ccccc3)C2)cc1 (stereo not drawn),?,8%,-2%,18%,-18%
CCCN1CCN(C(=O)c2noc3c2COc2ccc(C)cc2-3)CC1,/,3%,/,-1%,-14%
CN(C)S(=O)(=O)Oc1cccc(C(=O)Nc2ccc(Cl)c(Cl)c2)c1,6%,3.5µM*,-3%,2µM*,4.8µM*
CCOC(=O)c1cnc2c(OC)cccc2c1Nc1cccc(O)c1,-1%,/,/,/,-15%
SMILES,SMN2 splice up,NPC1 prom act,Luc counter,Rab9 promoter act,FLuc modulator
O=C(NCCOc1ccccc1Cl)C(=O)c1c[nH]c2ccccc12,7%,2%,1%,0%,?
O=C(O)c1cccc(Nc2ncnc3ccccc23)c1,18%,0%,-4%,16%,19µM*
CCOC(=O)Cc1csc(NC(=O)c2ccc3c(c2)OCO3)n1,?,0%,-7%,0%,12µM*
Cc1ccccc1OCC1Cc2c(nc(N)c(C#N)c2N)O1 (stereo not drawn),/,?,/,?,13µM*
CCc1ccc(S(=O)(=O)Nc2ccc(-c3nc4cccnc4s3)cc2)s1,16µM*,15%,3%,?,?
CCOc1ccc2cc(C(=O)NCc3ccccc3)c(=N)oc2c1,/,0%,/,-6%,21µM*
CCc1ccc(S(=O)(=O)Nc2cc3c(cc2C)n(C)c(=O)c(=O)n3C)cc1,/,/,/,/,-11%
O=C(Nc1nc(=O)n(C(=O)C2CC2)s1)c1ccccc1,0%,-5%,0%,1%,?
Cc1ccc(-c2ccc(=O)n(CC(=O)Nc3ccc(F)c(Cl)c3)n2)cc1C,/,/,/,/,-3%
COc1ccc(N2CCN(S(=O)(=O)c3ccc(-c4cc(C(F)(F)F)on4)s3)CC2)cc1,/,/,/,/,-6%
Cc1ccccc1C(=O)Nc1sc2c(c1C(=O)O)CCC2,5%,-1%,-7%,-13%,19µM*
CC[n+]1c(/C=C/C=C2/N(C)c3ccccc3C2(C)C)sc2ccccc21,/,-31%[46.1 µM],/,-44%[46.1 µM],/
Cc1nn(-c2ccc(Br)cc2)c(=O)c2ccccc12,/,?,/,2.8µM*,8.5µM*
Cn1nnnc1SCCCNCc1cccc(OCc2ccc(F)cc2)c1,/,/,/,/,-7%
O=C(CCCc1ccccc1)N1CCc2ccccc21,11µM*,1.1µM*,-1%,0.45µM*,2.1µM*
C=CCOc1cccc(/C=C/c2nc3ccccc3c(=O)[nH]2)c1,/,?,/,3.5µM*,1.5µM*
CCc1ccc(C(=O)N/N=C/c2ccncc2)s1,/,18%,/,?,12µM*
CCS(=O)(=O)Nc1cccc(-c2cn3c(n2)SCC3)c1,/,0%,/,-3%,-2%
O=C(/C=C/c1ccccc1Cl)NC(=S)Nc1ccccc1C(=O)NC1CCCCC1,11%,13%,-1%,?,17µM*
Cc1ccsc1/C=N\NC(=O)c1ccc2c(c1)OCO2,?,1.4µM*,-18%,1.4µM*,3.8µM*
COC(=O)c1c(NC(=O)c2cc3nc(-c4ccc(Br)cc4)cc(C(F)(F)F)n3n2)sc2c1CCCC2,/,/,/,/,-1%
N#Cc1nc(COc2cccc(Cl)c2)oc1NCc1ccco1,12%,19%,3%,?,19µM*
Cc1ccc(/C(N)=N/OC(=O)c2ccc3c(c2)OCO3)cc1,13µM*,3.2µM*,-15%,2.8µM*,2.1µM*
Cc1ccc(-c2csc(NC(=O)c3ccc(-c4ccccc4)cc3)n2)o1,-45%,17%,3%,-8%,4.3µM*
CCN(CC)C(=O)CSc1nnc(SCc2ccc(Cl)cc2)s1,10%,1%,-3%,-7%,19µM*
COc1ccccc1N1CCN(C(=O)c2ccc(-c3ccc(Cl)cc3)o2)CC1,/,-42%,/,-40%,?
CC(C)NC[C@@H](O)c1ccc(O)c2ncccc12,-6%[9.22 µM],/,-5%[7.66 µM],/,/
CC(=O)N1CCc2cc(S(=O)(=O)C(C)CC(=O)Nc3ccc(Br)c(C)c3)ccc21 (stereo not drawn),/,/,/,/,3%
Cn1c(-c2ccc3c(c2)OCO3)cc(=O)c2ccccc21,5%,-3%,0%,-8%,-11%
CNC(=O)C1CCC(Cn2c(=O)c3sccc3n(CC(=O)Nc3ccccc3)c2=O)CC1 (stereo not drawn),/,/,/,/,3%
